# Assay results as given in PubChem BioAssay AID624351 (Southern Research Specialized Biocontainment Screening …, 2012).
# Out of some 2,400 compounds screened, about 1,400 (58%) were called active. The set was probably picked from earlier hits. The list shows a part of the results. Unmarked numbers belong to inactive results.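 Rule for the calls: active = inhibition of 30% or more at any tested dose; inconclusive = primary hits over the limit that were never retested; inactive = the rest.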
# Assay: ADP Hunter readout inhibition without MgcRacGAP – biochemical, coupled enzyme counter-screen, artefact control for MgcRacGAP inhibitor project, dose response (AID 624351);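 note: signal is the ADP detection kit reading of free GDP without any GAP enzyme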;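 for inhibition: 0% = median positive control wells and 100% = median negative control wells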
# Settings: fluorescence, no MgcRacGAP; series mostly up to 80 µM; inhibition: at the top concentration
Structure (SMILES),inhibition,IC50
COc1cc(/C=C/C(=O)OC(C)C(=O)Nc2c(C)n(C)n(-c3ccccc3)c2=O)ccc1O (stereo not drawn),–,45.4 µM (active)
C/C(CC(=O)Nc1ccc(N(C)C)cc1)=N\NC(=O)c1ccncc1,–,74.6 µM (active)
CCOC(=O)c1sc(/N=C/c2c(O)ccc3ccccc23)cc1C,–,36 µM (active)
Cc1cc(-c2ccccc2)nc(N/N=C/c2ccc(O)cc2)n1,–,31.6 µM (active)
Cc1sc2c3ccsc3ccc2[n+]1C,0.2%,–
CSc1ccc(/C=N/Nc2cccc(C(=O)O)c2)cc1,8.61%,–
C=CCNCC(O)COc1ccc(C(C)=O)cc1OC (stereo not drawn),13.1%,–
CN1C=CC(=CC=C2C=CC(=O)C=C2)C=C1,–,23.1 µM (active)
CCOc1cc(N2CCOCC2)c(OCC)cc1NC(=O)c1ccc(C)s1,–,65.1 µM (active)
CCOc1ccc(C(=O)NC(=S)Nc2ccc(N3CCCCC3)cc2)cc1[N+](=O)[O-],20%,–
O=C(CNCc1ccccn1)N1CCc2ccccc2C1,14.9%,–
O=C(Nc1cc(Br)c(O)c(Br)c1)c1cccc(NC(=O)c2ccco2)c1,–,81.3 µM (active)
COc1ccc(OCC(O)CN2CCCC2)cc1 (stereo not drawn),9.45%,–
COc1cc(OC)c2cc[nH]c2c1,–,80.5 µM (active)
O=c1c2ccccc2sn1-c1ccc(F)cc1,15.6%,–
CCC(=O)N1CCc2cc(S(=O)(=O)CCC(=O)NCc3ccc(C)cc3)ccc21,1.54%,–
O=C(CNCc1ccc(Cl)cc1)Nc1ccc2c(c1)OCCO2,14.6%,–
CCc1nn(C(C)C(=O)N2CCN(c3ccc(OC)cc3)CC2)c(=O)c2cc3occc3n12 (stereo not drawn),29.3%,–
COc1ccc(-c2nc(-c3ccc(O)cc3O)cs2)cc1OC,–,55.4 µM (active)
N/N=C(\Cc1cscn1)c1ccc(O)cc1O,–,67.8 µM (active)
COc1cc(-c2nc3ccccc3s2)ccc1O,–,18.2 µM (active)
O=S(=O)(O)c1ccc(O)c2cc(Nc3ccccc3)ccc12,17.6%,–

Structure (SMILES),inhibition,IC50
C(=N\Nc1nc2ccccc2[nH]1)/c1c[nH]c2ccccc12,–,37.6 µM (active)
CCN(CC)c1ccc(NC(=O)CCN2C(=O)c3ccccc3S2(=O)=O)c(C)c1,12.5%,–
C=CCn1c(SCC(=O)Nc2ccc(O)cc2)nc2sc(CC)cc2c1=O,–,37.1 µM (active)
CC1CC(C)CN(CC(=O)NC(c2ccccc2)c2ccccc2)C1 (stereo not drawn),10.7%,–
O=C(CN1CCOCC1)Nc1ccc2c(c1)OCCO2,14.5%,–
O=C(O)c1cc(N2C(=O)C=CC2=O)cc(N2C(=O)C=CC2=O)c1,7.56%,–
Nc1nn2c(-c3ccccc3)cc(=O)[nH]c2c1N=Nc1ccc(O)cc1,–,70.9 µM (active)
COc1cc(/C=N\NC(=O)CNC(=O)c2cccc([N+](=O)[O-])c2)ccc1O,–,18.4 µM (active)
COc1ccc(C(C#N)=C2C=CC(=NO)C=C2)cc1,–,57.4 µM (active)
O=C(CN1CCN(C/C=C/c2ccccc2)CC1)Nc1ccccc1C(=O)NC1CC1,13.6%,–
O=C(N/N=C/c1ccc(O)c(O)c1)c1cccc(S(=O)(=O)N2CCCCC2)c1,–,72.8 µM (active)
O=C(CCN1CCCCCC1)Nc1ccc2c(c1)OCCO2,15.1%,–
COc1ccc(NCCC#N)cc1,–,82.2 µM (active)
COc1cc(/C=N/NC(=O)c2cc(-c3ccccc3OC(C)C)nc3ccccc23)ccc1O,29.6%,–
Nc1ccc2c(c1)[nH]c(=O)c1cc(N)ccc12,–,16.6 µM (active)
C/C(=N\Nc1nc2ccccc2[nH]1)c1ccc(C)o1,–,82.2 µM (active)
CCOC(=O)C1=C(C)Nc2ccccc2S1,–,41.3 µM (active)
COc1ccc2c(/C=N/Nc3ccc(C(=O)O)cc3)c[nH]c2c1,–,58.5 µM (active)
Cc1cnc(NC(=O)CN2CCN(c3ccccc3F)CC2)s1,18.6%,–
O=C1ON=C(c2ccccc2)/C1=C/c1ccco1,-3.67%,–
CCN(CC)c1ccc(NC(=O)C2CCCC2)cc1,–,76.8 µM (active)
COc1ccc(NCc2ccc([N+](=O)[O-])s2)c(OC)c1,–,33.3 µM (active)

Structure (SMILES),inhibition,IC50
CCOC(=O)c1c(-c2ccccc2)csc1NC(=O)C(C)NCCCN1CCOCC1 (stereo not drawn),22.2%,–
COc1ccccc1NS(=O)(=O)c1ccc(C)c(C(=O)N2CCN(c3ccc(O)cc3)CC2)c1,–,23.6 µM (active)
N#C/C(=C/c1ccc(N2CCCCCC2)o1)c1ccc(Cl)cc1,6.82%,–
O=C1C(=C(I)I)c2ccccc2-c2ccccc21,0.01%,–
COc1cc(/C=N/NC(=O)c2cc(-c3c(C)nn(-c4ccccc4)c3C)n[nH]2)ccc1O,–,38.8 µM (active)
Nc1ccc(N2CCN(C(=O)c3cccs3)CC2)cc1,–,22.1 µM (active)
CN(C(=S)NC(=O)C1CC1)c1ccc(O)cc1,3.76%,–
CCCS(=O)(=O)N1CCN(CC2CC3C=CC2C3)CC1 (stereo not drawn),14.7%,–
COc1ccc2c(c1)-c1nc(/N=C/c3c(O)ccc4ccccc34)sc1CC2,–,62.7 µM (active)
O=C(c1ccco1)N1CCN(Cc2cccc([N+](=O)[O-])c2)CC1,18%,–
COc1cc(/C=N/Nc2cccc3cccnc23)cc(OC)c1O,4.91%,–
COc1ccc(NC2CCCN(C(=O)CCN3Cc4ccccc4C3=O)C2)cc1 (stereo not drawn),–,63 µM (active)
CN=c1scc(C)n1/N=C/c1ccc(O)cc1,–,19.3 µM (active)
CN1C(=O)/C(=C/C=C2/CCCN2C)N(C)C1=S,–,24.6 µM (active)
COc1ccc(C2NC(=O)C(C#N)=C(S)N2c2ccccc2)cc1OC (stereo not drawn),1.58%,–
COc1cc(/C=N\NC(=O)CNC(=O)C(c2ccccc2)c2ccccc2)ccc1O,–,50.6 µM (active)
CCOc1ccc(C2NC(=O)C(C#N)=C(S)N2c2ccc(C)cc2)cc1OC (stereo not drawn),3.45%,–
O=c1[nH][nH]cc1C=Nc1ccc(Cl)cc1Cl,2.11%,–
O=C(COc1cccc2cccnc12)N/N=C/c1ccc(O)cc1,–,80 µM (active)
O=C(O)CN1C(=O)/C(=C/c2ccc(SCc3ccccc3)o2)SC1=S,-9.9%,–
COc1ccc2cc(C(=O)Nc3ccc(O)cc3)sc(=O)c2c1OC,–,24.8 µM (active)
O=C1CC(SC(=S)C2CCCC2=O)C(=O)N1 (stereo not drawn),-4.72%,–

Structure (SMILES),inhibition,IC50
COc1ccc(NC2CCCN(C(=O)c3cccc(N4CCNC4=O)c3)C2)cc1 (stereo not drawn),–,81.2 µM (active)
Cc1[nH]nc(-c2ccc(O)c(C)c2O)c1-c1cnn(-c2ccccc2)c1,–,70.7 µM (active)
COc1cc(/C=N/NC(=O)CN(Cc2ccccc2)S(=O)(=O)c2ccc3c(c2)OCCO3)ccc1O,–,73 µM (active)
CCOC(=O)C1CCN(Cc2cn[nH]c2-c2ccccc2)CC1,16.9%,–
COc1cc(/C=N/NC(=O)c2nnn(-c3nonc3N)c2C(C)C)ccc1O,–,40.7 µM (active)
COc1cc(/C=C2\Oc3cc(O)ccc3C2=O)ccc1O,–,33.9 µM (active)
COc1cccc(CNCc2ccco2)c1O,14.1%,–
CCCN(CCC)CCCNC(=S)Nc1ccc2nc(N3CCCC3)cc(C)c2c1,1.63%,–
C=C(CN(C)C)C(=O)c1ccc(OC2OC(COC(C)=O)C(OC(C)=O)C(OC(C)=O)C2OC(C)=O)cc1 (stereo not drawn),-2.5%,–
COC(=O)c1cc(NCc2ccccc2F)ccc1N1CCOCC1,24.7%,–
COc1ccccc1N1CCN(CC(=O)c2ccc(F)cc2)CC1,-12.8%,–
CC(=O)Nc1ccc(Nc2ccccc2)cc1,–,75.5 µM (active)
COc1cc(/C=N/Nc2ncc(C(F)(F)F)cc2Cl)cc(OC)c1O,28.1%,–
Oc1ccc(CCc2ccccn2)cc1,–,44.9 µM (active)
CCOc1ccccc1NC(=O)C(NCC1(N2CCCCC2)CCCCC1)c1ccccc1 (stereo not drawn),17%,–
COc1ccc(NC2CCCN(C(=O)c3ccc(C)c(N4CCNC4=O)c3)C2)cc1 (stereo not drawn),24.7%,–
COCc1cc(S(=O)c2ccc(Cl)cc2)nc(C)n1 (stereo not drawn),1.89%,–
O=C(CN1CCN(c2ccc(O)cc2)CC1)NC(=O)NCc1ccco1,–,54.7 µM (active)
Cc1ccc(NC(=O)CNCC(c2ccccc2)N(C)C)cc1F (stereo not drawn),21.2%,–
CCOc1cc(-c2cc(-c3ccccc3)nc(N)c2C#N)ccc1O,17.7%,–
OCCN1CCN(Cc2ccc3ccccc3c2)CC1,17.6%,–
CC(NCc1cccc(S(=O)(=O)N(C)C)c1)c1ccc(F)cc1 (stereo not drawn),17.1%,–

Structure (SMILES),inhibition,IC50
COc1ccc(CN2CCC(N3CC(C)OC(C)C3)CC2)c(OC)c1OC (stereo not drawn),27.5%,–
Nc1ccc2c(c1)C(=O)c1cc(N)c(Cl)cc1-2,–,49.2 µM (active)
O=S(=O)(c1ccc2ccccc2c1)N1CCN(C2CCN(Cc3ccccc3)CC2)CC1,23.3%,–
COc1cc(/C=C2\SC(N3CCC(C)CC3)=NC2=O)ccc1O,–,19.1 µM (active)
CC1(C)CC(=O)C2=C(C1)OC1=C(C(=O)CC(C)(C)C1)C2c1ccc(O)cc1O,5.54%,–
COC1=C(Nc2ccc(O)cc2)C(=O)c2ccccc2C1=O,–,30.7 µM (active)
CC(OC(=O)CCN=C1NS(=O)(=O)c2ccccc21)C(=O)Nc1ccc(N(C)C)cc1 (stereo not drawn),–,50.9 µM (active)
Cc1cc(C)c(OCCCCN(C)Cc2ccccc2)c(C)c1,14.7%,–
CN(C)CCCC1Sc2ccccc2Sc2ccccc21 (stereo not drawn),13.6%,–
CC(C)(C)c1cc(Cl)ccc1OCCOCCN1CCCC1,18.9%,–
Cc1c(N=C2C=C(Br)C(=O)C(Br)=C2)c(=O)n(-c2ccccc2)n1C,–,24.2 µM (active)
CCOc1cc(/C=C2/NC(=O)N(Cc3ccccc3F)C2=O)ccc1O,–,50 µM (active)
COc1cc(CCNC2=CC(=O)c3ncccc3C2=O)ccc1O,–,70.9 µM (active)
Nc1ccc(C(=O)c2ccc3c(c2)OCCO3)cc1N,–,24.2 µM (active)
O=C1C=CC(=O)c2c(O)c(N3CCN(CCOCCO)CC3)c(Br)c(O)c21,-3.44%,–
COCc1cc(C)nc(OCC(=O)N/N=C/c2ccc(O)cc2)c1C#N,–,79.7 µM (active)
COc1ccc(CN(C)CCc2ccccn2)cc1OC,20.1%,–
O=C1CSC(=S)N1Nc1ccccc1,–,68 µM (active)
COc1cccc2c1C(=O)c1c(O)c3c(c(O)c1C2=O)CC(O)(C(C)=NNC(=O)c1ccc(Cl)c(Cl)c1)CC3OC1CC(N)C(O)C(C)O1 (stereo not drawn),3.28%,–
COc1cc(/C(C)=N/N2CCN(c3ccccc3OC)CC2)ccc1O,25.9%,–
